According to PubChem BioAssay AID651610 (Broad Institute, 2012):
Out of some 360,000 compounds screened, about 3,900 (1.1%) were called active. What follows is part of a selection rich in actives, with near analogues and random picks from the rest. Unmarked numbers belong to inactive results.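 How the source made its calls: active means mean replicate inhibition score of at least 50 and every replicate individually at or above 50; inconclusive means only one of the two criteria met; inactive means mean below 50 and not all replicates reaching 50.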

assay: inhibitors of HIV-1 Env-driven cell-cell fusion, primary screen, HeLa-JRFL effector, CEM21 target cells, luciferase (AID 651610); settings: stronger effect = higher value; at 16.7 µM unless noted;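 further: 0% = plate neutral controls and 100% = maraviroc near 300 nM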

Compound | inhibition
CC1CCN(C(=O)c2cccc(S(=O)(=O)N3CCCc4ccccc43)c2)CC1 | 39.9% [at 12.3 µM]
COc1ccc(C(N)c2csc(NC(=O)Nc3cccc(C(F)(F)F)c3)n2)cc1 (stereo unspecified) | 18.1% [at 12.3 µM]
CN1CCN(C(=O)C[C@@H]2C[C@H]3c4cc(NC(=O)NC5CCCC5)ccc4O[C@H]3[C@H](CO)O2)CC1 | -16.8%
C[C@@H](NC(=O)C[C@@H]1CC[C@@H](NC(=O)C2CCOCC2)[C@@H](CO)O1)c1ccccc1 | -27.6%
C[C@H](CO)N1C[C@H](C)[C@H](CN(C)Cc2cccnc2)Oc2ncc(C3=CCCC3)cc2C1=O | 0.845%
OCCCNc1nccc(-c2cc(Nc3cccc(Cl)c3)ncn2)n1 | 95.7% [at 12.3 µM] (active)
CO[C@@H]1CN(C)C(=O)c2cc(NC(=O)c3ccc(F)cc3)ccc2OC[C@H](C)N(C(=O)CN(C)C)C[C@H]1C | 6.25%
CCN(CC)CCN(C(=O)c1cc(Cl)sc1Cl)c1nc2cc3c(cc2s1)OCO3 | 71.9% [at 12.3 µM] (active)
Cc1ccc(S(=O)(=O)Nc2ccc3c(c2)C(=O)N([C@@H](C)CO)C[C@H](C)[C@@H](CN(C)C(=O)Cc2ccccc2)OCCCC[C@H](C)O3)cc1 | -8.35%
Cc1cc(C)cc(OCC(=O)Nc2ccc(S(=O)(=O)Nc3ccccn3)cc2)c1 | 19.9% [at 12.3 µM]
COc1ccc(NC(=O)Nc2ccc3c(c2)CC(=O)N([C@@H](C)CO)C[C@H](C)[C@@H](CN(C)S(=O)(=O)c2cn(C)cn2)O3)cc1 | 13%
Cc1ccc(C(=O)NC23CC4CC(CC(C4)C2)C3)c(Cl)c1 | -0.699% [at 12.3 µM]
CC(C)(C)NCc1cc(Br)ccc1OC1CCCC1 | 14.4% [at 12.3 µM]
CN1CCN(S(=O)(=O)c2cccc(C(=O)N3CCc4ccccc43)c2)CC1 | -15.7% [at 12.3 µM]
CCCN(C)C[C@H]1OCCCC[C@@H](C)Oc2ccc(N(C)C)cc2C(=O)N([C@H](C)CO)C[C@@H]1C | 0.797%
C[C@@H]1CN([C@H](C)CO)C(=O)Cc2cc(NC(=O)CCCN(C)C)ccc2O[C@@H]1CN(C)S(=O)(=O)c1cccs1 | -1.4%
CCOC(=O)C1=C(c2ccccc2)NC(=O)NC1c1cc(OCC)c(O)c([N+](=O)[O-])c1 (stereo unspecified) | -15.8% [at 12.3 µM]
O=C(CNS(=O)(=O)c1cccc(C(F)(F)F)c1)Nc1ccccc1F | -11.7% [at 12.3 µM]
Cc1ccc(-c2noc(CSc3nnc(-c4ccncc4)n3-c3ccc(F)cc3)n2)cc1 | 62.8% [at 12.3 µM] (active)
CCC(C)c1ccccc1N1CC(C(=O)N2CCN(S(=O)(=O)c3ccc(F)cc3)CC2)CC1=O (stereo unspecified) | 18.5% [at 12.3 µM]
CCCOc1cccc(C(=O)NCCCNC(=O)c2cccnc2)c1 | 11.1% [at 12.3 µM]

Compound | inhibition
CO[C@@H]1CN(C)C(=O)c2cc(NC(=O)c3ccc(F)cc3)ccc2OC[C@H](C)NC[C@@H]1C | -6.15%
COc1ccc(C(CNC(=O)c2ccc(NS(=O)(=O)c3ccc(F)c(C)c3)cc2)N(C)C)cc1 (stereo unspecified) | -1.84% [at 12.3 µM]
CO[C@@H]1CN(C)C(=O)c2cc(NS(=O)(=O)c3ccccc3)ccc2OC[C@@H](C)N(C(=O)NC(C)C)C[C@@H]1C | 3.87%
C[C@@H]1CCCCO[C@@H](CN(C)CC2CC2)[C@@H](C)CN([C@H](C)CO)C(=O)c2cc(NC(=O)C3CCCCC3)ccc2O1 | 19.6%
Cc1ccccc1S(=O)(=O)N[C@H]1CC[C@@H](CCn2cc(Cc3ccccc3)nn2)O[C@H]1CO | 0.428%
COc1ccccc1CNc1nc(Nc2ccccc2Cl)c2sccc2n1 | 20.5% [at 12.3 µM]
Cn1c(-c2sccc2OCc2cccc(C(F)(F)F)c2)n[nH]c1=S | 63.4% [at 12.3 µM] (active)
CC1CCCCN1S(=O)(=O)c1ccc(C(=O)Nc2nnc(-c3cccs3)o2)cc1 (stereo unspecified) | 80.2% [at 12.3 µM] (active)
C[C@@H]1CN([C@@H](C)CO)C(=O)c2cc(NC(=O)C3CCCCC3)ccc2O[C@@H](C)CCCCO[C@@H]1CN(C)Cc1ccc(C(=O)O)cc1 | 10.8%
CC(C)c1cn(CC[C@@H]2CC[C@@H](NC(=O)C3CC3)[C@H](CO)O2)nn1 | 7.45%
COc1ccc(CCNc2ncnc3nc[nH]c23)cc1OC | 18% [at 12.3 µM]
CCn1c(SCc2cc(=O)n3ccsc3n2)nc2ccccc21 | 9.35% [at 12.3 µM]
COc1ccc(CNC(=O)c2ccc(-c3cccnc3)c3ccoc23)cc1OC | 55.1% [at 12.3 µM] (active)
C=CC[n+]1c(-c2ccc(C)cc2)csc1NNC(=O)Nc1ccccc1 | 77.7% [at 12.3 µM] (active)
CCOc1c(CNCc2ccc(C(=O)O)cc2)cccc1OC | 1.89% [at 12.3 µM]
O=C(NC(Nc1nc2ccc([N+](=O)[O-])cc2s1)(C(F)(F)F)C(F)(F)F)c1ccccc1 | 81.1% [at 12.3 µM] (active)
C[C@@H](CN1C2=NC[C@@H](Cc3ccccc3)N2C[C@H]1Cc1ccc(O)cc1)NC(=O)CCC1CCCCC1 | -12.9% [at 12.3 µM]
COc1ccccc1S(=O)(=O)N(C)C[C@@H]1Oc2cc(C#CCC3CCCC3)ccc2S(=O)(=O)N([C@H](C)CO)C[C@H]1C | 34.8%
C[C@H](CO)N1C[C@H](C)[C@H](CN(C)S(=O)(=O)c2cn(C)cn2)Oc2ccc(NS(=O)(=O)c3ccccc3)cc2C1=O | 2.2%
C[C@@H]1CN([C@H](C)CO)S(=O)(=O)c2ccc(C#CCN(C)C)cc2O[C@@H]1CN(C)C | 5.39%
